High-throughput results as filed in PubChem BioAssay.
ELG1 genotox: genotoxicity induction in ELG1-luciferase HEK293T cells; HEK293T ELG1-luciferase reporter, luminescence, 16 h; Potency, µM (doses to about 46 µM), without a hit: at the top dose activity change, positive = activation, hits mostly activators; actives 1.3% (n = 330,000); AID 504466; further: % of control where 0% means no effect; nearly all actives have a fitted effect of over 60% in size
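Genotoxic stress is detected as increased luminescence from luciferase-tagged ELG1 in HEK293T cells, measured with ONE-Glo after a 16 hr treatment at 37 °C.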
SMN2 splice up: increases expression of the SMN2 splice variant; actives 2.8% (n = 210,000); Potency, µM (highest dose often 46.1 µM), inactives show at the top dose activity change, positive = activation, actives largely listed as activators; HEK293 SMN2-luciferase splicing reporter, luminescence, 30-36 h; further: % of control where 0% means no effect; nearly all actives have a fitted effect of over 55% in size
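HEK293 cells carry an SMN2 […]–luciferase reporter in which exon 7 inclusion puts luciferase in frame. Cells were plated 10-12 h before compound addition, then incubated 30-36 h at 37C. ONE-Glo luminescence was read; sodium butyrate at 4.5 mM final served as control.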
FLuc counter: firefly luciferase modulation, counter-screen for miR-21 project; AID 588342; purified FLuc, Km substrates, luminescence inhibition; Potency, µM (top dose mostly 57.5 µM), without a hit: top-dose activity change, negative = inhibition, usual class: inhibitors; P08659; actives 6.9% (n = 360,000);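 further: plate controls were vehicle for no effect and reference inhibitor for full effect; nearly all actives have a fitted effect of over 55% in size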
Target sequence (P08659 whole entry, looked up): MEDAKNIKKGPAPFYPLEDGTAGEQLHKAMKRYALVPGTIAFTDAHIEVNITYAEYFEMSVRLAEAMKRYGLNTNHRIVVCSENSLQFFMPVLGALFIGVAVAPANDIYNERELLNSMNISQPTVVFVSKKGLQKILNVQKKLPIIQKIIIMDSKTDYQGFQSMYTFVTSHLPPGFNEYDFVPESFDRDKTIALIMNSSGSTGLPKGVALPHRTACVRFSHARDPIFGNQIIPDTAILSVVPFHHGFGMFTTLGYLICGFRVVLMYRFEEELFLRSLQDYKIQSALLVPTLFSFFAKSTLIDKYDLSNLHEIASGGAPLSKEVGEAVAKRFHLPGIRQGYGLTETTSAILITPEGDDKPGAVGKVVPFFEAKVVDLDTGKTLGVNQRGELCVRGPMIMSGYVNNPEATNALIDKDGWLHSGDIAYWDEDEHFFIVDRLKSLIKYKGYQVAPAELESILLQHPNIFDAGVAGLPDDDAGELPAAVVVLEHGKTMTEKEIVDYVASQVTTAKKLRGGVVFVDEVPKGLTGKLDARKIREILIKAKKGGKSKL
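Biochemical qHTS of compounds, final roughly 60 µM downward over six points, against 10 nM purified firefly luciferase using Km concentrations of substrates (10 uM D-luciferin, 10 uM ATP) in Tris acetate pH 7.5 buffer; luminescence output.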
NPC1 promoter act: activators of NPC1 promoter | Huh7 NPC1 promoter luciferase reporter, 24 h | Potency, µM (highest dose often 9.22 µM), for inactives: at the highest dose activation, actives largely listed as activators | actives 2.4% (n = 320,000) | AID 485313; further: % of control where 0% means no effect; nearly all actives have a fitted effect of over 60% in size
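In 1536-well qHTS, Huh7 cells harboring an NPC1 promoter–luciferase construct received compound for 24 h; activation was quantified by luminescence following luciferase reagent addition.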
Rab9 promoter act: activates the Rab9 promoter | Huh7 Rab9 promoter-luciferase reporter, luminescence, 24 h | actives 2.8% (n = 320,000) | AID 485297 | Potency, µM (top dose mostly 9.22 µM), without a hit: top-dose activation, negative = inhibition, hits mostly activators; further: % of control where 0% means no effect; nearly all actives have a fitted effect of over 60% in size
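Quantitative HTS format; Huh7 Rab9-luciferase reporter cells (1500/well) receive compound 2 h post-plating, incubate 24 h at 37 °C, then get luciferase reagent for 10 min before luminescence reading.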
* marks the source's active call; other numbers are inactive results; ? = inconclusive; . = no result shown; [ ] = another dose, or the depositor's remark. A selection: hits, their analogues and other compounds. The true share with any hit is near 7.4%. The call rests on the fitted dose curve; in most records, active means well fitted curve in the direction sought with a large enough effect; inconclusive means small, poorly fitted or top-dose-only effect, or another doubt; inactive means no such curve, though single readings can be large; an effect the other way counts as inactive or inconclusive. Potency means the concentration at half of the fitted maximal effect.

SMILES	ELG1 genotox	SMN2 splice up	FLuc counter	NPC1 promoter act	Rab9 promoter act
COc1cccc2nc3cc(C)c(C)cc3nc12	1.5µM*	.	0.76µM*	0.89µM*	0.89µM*
O=C(c1cccs1)N1CCn2c1nc1ccccc12	?	13µM*	?	2.8µM*	4µM*
C/C(=N\NC(=O)c1ccc(CN2CCOCC2)cc1)c1cccc([N+](=O)[O-])c1	-3%	-24%	0%	3%	-9%
Oc1cccc(N2Cc3ccccc3C2)c1	11%	.	?	-1%	-1%[1.84 µM]
Cn1cc(CNC(=O)c2cc(-c3ccccc3)nc3ccc(Br)cc23)cn1	-2%	19%	5.4µM*	0%	2%
COc1ccc(/C=C/C(=O)Nc2cc(-c3nc4ccccc4o3)ccc2OC)cc1	.	-8%	?	.	.
CC(=O)Oc1ccc(C(=O)Nc2cccc(C(=O)c3cccc(NC(=O)c4ccc(OC(C)=O)cc4)c3)c2)cc1	-6%	4%	-10%	-7%	-6%
COc1ccc(-c2nnc(N(C)C(=O)c3ccno3)s2)cc1	?	11µM*	11µM*	?	3.2µM*
CC(=O)Oc1ccc(C(=O)Nc2ccccc2C(=O)Nc2cccc(C(=O)O)c2)cc1	12%	.	4.3µM*	0%	1%
O=C1c2ccccc2C(=O)c2c(Nc3cc4c5c(ccc6c7ccc8c9c(cc(Nc%10cccc%11c%10C(=O)c%10ccccc%10C%11=O)c(c3c56)c97)-c3ccccc3C8=O)C(=O)c3ccccc3-4)cccc21	.	13%[9.22 µM]	.	.	.
COc1ccc(OC)c(C2NC(=O)N(C)C(C)=C2C(=O)OCc2ccccc2)c1 (stereo unspecified)	-3%	.	4%	-9%	-2%
Cc1ccc(C)c2nc3sc(C(=O)N4CCOCC4)c(N)c3cc12	?	.	?	15%	?
Clc1ccc(COn2c(-c3ccc(Cl)cc3)nc3ccccc32)cc1	-2%	-24%	?	-4%	4%
COc1ccc(-c2csc(Nc3cc(C)ccn3)n2)cc1C	2%	.	8.5µM*	21%	?
CCC(C)c1ccc(OCc2ccc(C(=O)OC)o2)cc1 (stereo unspecified)	?	.	?	0.63µM*	0.5µM*
COc1ccc(NC(=O)c2cc3ccccc3oc2=O)c(OC)c1	?	.	?	2.8µM*	2.8µM*
c1ccc(-c2csc(Nc3ccc4c(c3)OCCO4)n2)cc1	.	4µM*	0.54µM*	.	.
COc1cc(C(=O)Nc2ccc(S(=O)(=O)Nc3onc(C)c3C)cc2)cc(OC)c1OC	0%	6%	-2%	6%	5%
O=c1oc2cc(O)ccc2c2oc3cc(O)ccc3c12	7%	-23%	19µM*	1%	1%
CNC(=O)c1ccc(OC2CSC2)cc1	.	2%	1%	.	.
N#C/C(=C\c1ccc(-c2cc(Cl)ccc2Cl)o1)C(=O)Nc1ccccc1C(=O)O	.	-1%	4.3µM*	.	.
COc1nc(-c2ccccc2)ccc1-c1noc(-c2ccc(F)cc2)n1	-1%	12%	4%	0%	11%
CCN(CC)S(=O)(=O)c1ccc2c(c1)c(=O)c(C(=O)NCCCN(C)c1ccccc1)cn2C	-14%	11µM*	3%	-1%	-5%
COc1ccc(-n2ncc3c(Nc4cccc(C)c4)ncnc32)cc1	?	?	11µM*	2.8µM*	4µM*
Fc1ccc(-c2nnc(-c3ccc(Cl)cc3)o2)cc1	6.5µM*	?	2.7µM*	2µM*	0.79µM*
SMILES	ELG1 genotox	SMN2 splice up	FLuc counter	NPC1 promoter act	Rab9 promoter act
O=C(CSc1nnc(-c2cccnc2)o1)Nc1ccccn1	7.3µM*	13µM*	0%	3.2µM*	4µM*
CCOc1ncccc1C(=O)OCC(=O)c1ccc(C)c(C)c1	9%	?	11µM*	?	?
CCC(C)N(C(=O)COC(=O)CNC(=O)c1sc2ccccc2c1Cl)C1CCS(=O)(=O)C1 (stereo unspecified)	11%	.	21µM*	6%	-2%
CNc1cc([N+](=O)[O-])ccc1OCc1ccccc1	9%	.	19µM*	16%	16%
Cc1cccc(NC(=O)c2ccc3c(c2)OCCO3)c1	?	.	0.76µM*	0.89µM*	0.63µM*
CN(C(=O)COc1ncnc2ccccc12)C1CCCCC1	0%	.	.	.	.
Cc1ncc([N+](=O)[O-])n1CC(=O)Nc1ccc(F)cc1F	4%	.	1%	-2%	4%
Cc1cccc(C2C=C(c3ccc(F)cc3)Nc3nc4ccccc4n32)c1 (stereo unspecified)	.	.	5.4µM*	.	.
COc1ccc(-c2nnc(NC(=O)c3cc(C)on3)s2)cc1	?	?	12µM*	9%	-1%
COc1ccc(OCC(=O)Nc2nccs2)cc1	?	.	3µM*	0.56µM*	0.45µM*
O=C(NCCN1CCOCC1)c1sc2cc(Cl)ccc2c1Cl	16%	.	-16%	1%	0%
COc1cc(/C=C(\C#N)c2ccccn2)cc(OC)c1O	0%	.	-4%	-7%	-1%
O=C(CCN1C(=O)/C(=C\c2ccccc2)SC1=S)N1CCCCC1	-7%	.	?	-21%	-21%
C(=N/N1CCN(c2ccccc2)CC1)/c1ccncc1	-2%	.	-23%	-1%	-8%
Cc1ccc(-c2csc(NC(=O)/C=C/c3ccco3)c2C(=O)O)cc1	?	11µM*	6µM*	3.2µM*	1.8µM*
O=c1cc(-c2ccccc2)nc2cc(-c3ccc(F)cc3)[nH]n12	.	10%	?	.	.
CCOCCn1c(CN2CCc3ccccc3C2)nc2c1c(=O)n(C)c(=O)n2C	-12%	.	1%	2%	-4%
COc1ccccc1CNc1ncnc2c1c(-c1ccccc1)cn2-c1cccc(C)c1	.	.	-3%	.	.
Cc1ccc(Nc2nc(N)nc(CCl)n2)c(C)c1	-17%	.	11µM*	-37%	-49%
O=C(Cc1ccccc1)N/N=C/c1ccccc1F	11%	18%	-18%	10%	0%
CC1(C)Cc2nc3sc4c(OCc5ccccc5)ncnc4c3cc2CO1	-1%	-48%	-6%	-3%	10%
CCOc1ccc(NC(=O)c2cccc(OC(=S)N3CCOCC3)c2)cc1	-8%	.	?	-2%	-4%
O=c1c2cn[nH]c2[nH]c(=S)n1-c1ccccc1Cl	3%	.	-7%	-4%	0%
CC(c1ccccc1)N1C(=O)c2ccc(C(=O)Nc3ccc(Br)cc3C(=O)O)cc2C1=O (stereo unspecified)	-9%	.	2%	0%	-2%
CC(C)c1ccc2c(c1)CC[C@H]1[C@@](C)(CN)CCC[C@@]21C	.	-6%[9.22 µM]	.	.	.
CCOc1ccc(-c2c(C(=O)N/N=C/c3ccsc3)nnn2-c2nonc2N)cc1	3%	.	1%	1%	0%
O=[N+]([O-])c1cccc(-c2nnc(-c3ccc4c(c3)OCO4)o2)c1	?	11µM*	2.7µM*	2.5µM*	2.2µM*
